# From PubChem BioAssay
# A number with no mark means an inactive call. How the calls were made is not given here.
# Molecular target: Pantothenate synthetase (Mycobacterium tuberculosis (strain ATCC 25618 / H37Rv)) (UniProt P9WIL5)
# Assay: Recombinant Mtb pantothenate synthetase (PanC) inhibitors, coupled enzyme, confirmatory (AID 375);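 further: 0% = full reaction with vehicle and 100% = no enzyme background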
# Details: coupled enzyme assay; at 10 µM, stronger effect = higher value
# Sequence of Pantothenate synthetase (Mycobacterium tuberculosis (strain ATCC 25618 / H37Rv)) (P9WIL5 whole entry, looked up): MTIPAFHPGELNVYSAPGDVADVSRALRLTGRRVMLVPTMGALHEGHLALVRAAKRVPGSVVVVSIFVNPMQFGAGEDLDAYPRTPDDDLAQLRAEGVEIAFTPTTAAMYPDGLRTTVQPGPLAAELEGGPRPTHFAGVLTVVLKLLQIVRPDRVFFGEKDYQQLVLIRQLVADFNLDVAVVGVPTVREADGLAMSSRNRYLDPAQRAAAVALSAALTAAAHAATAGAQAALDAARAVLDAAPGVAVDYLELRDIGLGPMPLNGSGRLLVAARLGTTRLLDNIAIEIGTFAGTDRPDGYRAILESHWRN
row,Compound,inhibition [%]
1,O=C(Nc1ccc(F)cc1)NC1CCN(Cc2nnnn2Cc2ccco2)CC1,0
2,COCc1nnc(NS(=O)(=O)c2ccc(Br)cc2)s1,2
3,CC(C)C1C2=C(CC(C)(C)CC2=O)ON1c1ccccc1 (centres undefined),1
4,Cc1oc2c(CN3CCCC3)c(O)ccc2c(=O)c1-c1ccccc1,0
